PubChem BioAssay
Records with an inconclusive call do not appear. Activity calls are given as the source filed them. Unless noted, the limit is not given here; nearly all actives have AC50 up to about 30 µM.

Experiment: viability loss in pontine glioma line – cell-based, JHH-DIPG-1, MIPE4.0, CellTiter-Glo, qHTS, dose response (AID 1347062; cut-off not given, nearly all actives have AC50 up to about 27 µM;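 as to AC50: cells exposed to compound for two days before readout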)
Conditions: JHH-DIPG-1 viability, CellTiter-Glo ATP luminescence

**Q.** With CNC(=O)c1c(-c2ccc(F)cc2)oc2cc(N(CCO)S(C)(=O)=O)c(C3CC3)cc12 as the molecule, how does the AC50 read?
**A.** 20.9 µM (active)

**Q.** Which outcome does the source give for CCOc1cc(/C=C2/C(=O)N(c3ccccc3)N=C2C)cc(Cl)c1OCC(=O)OC here?
**A.** inactive

**Q.** With C#CCN(C)CC1=Cc2ccccc2Oc2ccccc21 as the molecule, how does the outcome read?
**A.** inactive

**Q.** For Clc1ccc(COC(Cn2ccnc2)c2ccc(Cl)cc2Cl)c(Cl)c1 (stereo not given), which outcome is on record?
**A.** inactive

**Q.** With CC1(C)CNc2cc(NC(=O)c3cccnc3NCc3ccncc3)ccc21 as the molecule, how does the outcome read?
**A.** inactive

**Q.** With Cc1cnc(NC(=O)Nc2cc(Br)c(C)cc2OC[C@@H]2CNCCO2)cn1 as the molecule, how does the AC50 read?
**A.** 1.18 µM (active)

Experiment: viability loss in pontine glioma line – cell-based, SU-DIPG-IV, MIPE4.0, CellTiter-Glo, qHTS, dose response (AID 1347063);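 also: compound exposure lasted 48 hours before the viability readout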
Conditions: CellTiter-Glo ATP luminescence

**Q.** For N#CCNC(=O)c1ccc(-c2ccnc(Nc3ccc(N4CCOCC4)cc3)n2)cc1, which AC50 is on record?
**A.** 20.9 µM (active)

**Q.** Which outcome does the source give for COc1ccc2c(c1)CC[C@@H]1[C@@H]2CC[C@]2(C)[C@@H](NCCCCCCN3C(=O)C=CC3=O)CC[C@@H]12 here?
**A.** inactive

**Q.** Which AC50 does the source give for CC1(C)CCC2=C(O1)c1ccccc1C(=O)C2=O here?
**A.** 20.9 µM (active)

**Q.** Which AC50 does the source give for Cc1ncc(-c2ccnc(Nc3ccc(S(C)(=O)=O)cc3)n2)n1C(C)C here?
**A.** 2.35 µM (active)

**Q.** With Nc1nc(Nc2ccc(S(N)(=O)=O)cc2)nn1C(=O)c1c(F)cccc1F as the molecule, how does the AC50 read?
**A.** 9.35 µM (active)

**Q.** Which outcome does the source give for C/C(O)=C(\C#N)C(=O)Nc1ccc(C(F)(F)F)cc1 here?
**A.** inactive

**Q.** Which AC50 does the source give for O=C(Nc1ccccc1-c1cn2c(CN3CCNCC3)csc2n1)c1cnc2ccccc2n1 here?
**A.** 8.33 µM (active)

**Q.** With CNC(=O)c1cccc(-c2ccc3c(N4CCOC[C@@H]4C)nc(N4CCOC[C@@H]4C)nc3n2)c1 as the molecule, how does the AC50 read?
**A.** 0.0209 µM (active)

**Q.** Which AC50 does the source give for C[C@H]1[C@H](O)O[C@@H]2O[C@@]3(C)CC[C@H]4[C@H](C)CC[C@@H]1[C@@]24OO3 here?
**A.** 2.96 µM (active)
